According to PubChem BioAssay:
A number with no mark means an inactive call. The source made the active and inactive calls.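 How the source made its calls, unless noted: active means inhibition above 54%, about 3 SD of non-fluorescent compounds; inactive means the rest.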

These compounds were tested against Beta-adrenergic receptor kinase 1 (Homo sapiens) (UniProt P25098) (assay: GRK2 binders displacing RNA aptamer, biochemical, validation, human GRK2, bead flow cytometry (AID 488806;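 active means aptamer binding inhibition above 30%, about 3 SD of noise from non-fluorescent compounds; inactive means inhibition at or below 30%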)). Details: bead-bound GRK2, FAM-aptamer displacement, at 10 µM, hits give high values.
Beta-adrenergic receptor kinase 1 (Homo sapiens), sequence (P25098 whole entry, looked up): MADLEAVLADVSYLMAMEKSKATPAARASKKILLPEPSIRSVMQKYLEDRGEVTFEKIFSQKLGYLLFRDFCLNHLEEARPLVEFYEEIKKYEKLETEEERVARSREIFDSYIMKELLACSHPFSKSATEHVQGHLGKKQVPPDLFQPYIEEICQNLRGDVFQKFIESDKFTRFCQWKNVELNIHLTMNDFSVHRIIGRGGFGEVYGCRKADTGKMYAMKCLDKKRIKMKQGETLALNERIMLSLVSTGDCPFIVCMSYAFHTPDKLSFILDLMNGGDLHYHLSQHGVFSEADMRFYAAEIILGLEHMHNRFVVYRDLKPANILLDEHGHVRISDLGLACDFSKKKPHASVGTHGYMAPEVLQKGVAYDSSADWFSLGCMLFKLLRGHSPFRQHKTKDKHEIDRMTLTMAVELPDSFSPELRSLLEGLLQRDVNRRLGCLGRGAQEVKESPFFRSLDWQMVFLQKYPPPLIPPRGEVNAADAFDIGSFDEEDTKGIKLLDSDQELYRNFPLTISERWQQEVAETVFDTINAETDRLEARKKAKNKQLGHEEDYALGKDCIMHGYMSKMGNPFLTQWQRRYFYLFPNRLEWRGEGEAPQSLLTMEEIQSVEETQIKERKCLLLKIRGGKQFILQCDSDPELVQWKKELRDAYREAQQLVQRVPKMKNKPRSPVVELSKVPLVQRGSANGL

Row | SMILES | aptamer binding inhibition [%]
1 | COc1ccc2oc(=O)c(-c3nc(C)cs3)cc2c1 | 6
2 | CC(=O)Oc1cc(C(C)C)c(OCCN(C)C)cc1C | 6
3 | O=C(NNC(=O)c1cccs1)c1ccco1 | 1
4 | CC(C)Oc1ccc(C(CC(=O)O)c2ccc(F)cc2)cc1 (stereo not drawn) | 5
5 | Cc1ccccc1-c1coc2cc(O)ccc2c1=O | 4
6 | CCN(CC)CCOC(=O)C1(C2CCCCC2)CCCCC1 | -2
7 | NC(=O)OCC(COC(N)=O)c1ccccc1 | 4
8 | CC(C)[N+]1(C)[C@@H]2CC[C@H]1CC(OC(=O)C(CO)c1ccccc1)C2 (stereo partly drawn) | -2
9 | Cc1ccccc1OCCSc1nc2ncnc(N)c2[nH]1 | 2
10 | CC(=O)NCCCCCCNC(C)=O | -1
11 | CCN(Cc1ccncc1)Cc1nc(Cc2ccccc2Cl)no1 | 2
12 | CCOC(=O)NN1C(=O)c2ccccc2NC1c1ccc(OC)c(OC)c1 (stereo not drawn) | 2
13 | COc1ccc2c(c1)c(CC(=O)O)c(C)n2C(=O)c1ccc(Cl)cc1 | 1
14 | CC1=CC2(O)OCCN(CCO)C2=CC1=O (stereo not drawn) | 2
15 | Cc1ccccc1C(OCCN(C)C)c1ccccc1 (stereo not drawn) | 1
16 | COC1(C)CC2C(CC1OC(=O)c1cc([N+](=O)[O-])cc([N+](=O)[O-])c1)C2(C)C (stereo not drawn) | 5
17 | O=C1OC(c2ccc(O)cc2)(c2ccc(O)cc2)c2ccccc21 | 1
18 | Cn1c(=O)c2c(ncn2CC(O)CO)n(C)c1=O (stereo not drawn) | 2
19 | Cc1cnc(C(=O)N2CCCC(C(=O)c3ccc(Cl)cc3C)C2)cn1 (stereo not drawn) | 2
20 | CN(C)C(=O)C12CCC(C)(c3nc4ccccc4nc31)C2(C)C (stereo not drawn) | -1
21 | CCOC(=O)c1ccc(N2C(=O)C(CC(N)=O)N(CCc3ccc(OC)c(OC)c3)C2=S)cc1 (stereo not drawn) | 2
22 | Cc1cnc(C(=O)NCCc2ccc(S(=O)(=O)NC(=O)NC3CCCCC3)cc2)cn1 | 2
23 | COc1cccc2c1C(=O)O/C2=C/c1ccc2c(c1)OCO2 | 1
24 | COc1ccc(C2N3CC4(C)CN2CC(C)(C3)C4)cc1OC (stereo not drawn) | 1

Each compound was assayed against AP-2 complex subunit beta (Homo sapiens) (UniProt P63010) (assay: inhibitors of arrestin peptide binding to AP2, pilot screen, biochemical, validation set, GST-AP2 beads, flow cytometry (AID 504541;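 further: AP2 carries R879A mutation and is captured from E. coli lysate; bead-bound FITC arrestin peptide fluorescence measuring arrestin peptide binding to AP2; 0% = DMSO wells and 100% = excess unlabeled arrestin peptide control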)). Details: FITC arrestin peptide, at 10 µM, hits give high values, AP2 beta2 appendage fragment, R879A mutant.
AP-2 complex subunit beta (Homo sapiens), sequence (P63010 whole entry, looked up, the tested form may be a part, one chain of several): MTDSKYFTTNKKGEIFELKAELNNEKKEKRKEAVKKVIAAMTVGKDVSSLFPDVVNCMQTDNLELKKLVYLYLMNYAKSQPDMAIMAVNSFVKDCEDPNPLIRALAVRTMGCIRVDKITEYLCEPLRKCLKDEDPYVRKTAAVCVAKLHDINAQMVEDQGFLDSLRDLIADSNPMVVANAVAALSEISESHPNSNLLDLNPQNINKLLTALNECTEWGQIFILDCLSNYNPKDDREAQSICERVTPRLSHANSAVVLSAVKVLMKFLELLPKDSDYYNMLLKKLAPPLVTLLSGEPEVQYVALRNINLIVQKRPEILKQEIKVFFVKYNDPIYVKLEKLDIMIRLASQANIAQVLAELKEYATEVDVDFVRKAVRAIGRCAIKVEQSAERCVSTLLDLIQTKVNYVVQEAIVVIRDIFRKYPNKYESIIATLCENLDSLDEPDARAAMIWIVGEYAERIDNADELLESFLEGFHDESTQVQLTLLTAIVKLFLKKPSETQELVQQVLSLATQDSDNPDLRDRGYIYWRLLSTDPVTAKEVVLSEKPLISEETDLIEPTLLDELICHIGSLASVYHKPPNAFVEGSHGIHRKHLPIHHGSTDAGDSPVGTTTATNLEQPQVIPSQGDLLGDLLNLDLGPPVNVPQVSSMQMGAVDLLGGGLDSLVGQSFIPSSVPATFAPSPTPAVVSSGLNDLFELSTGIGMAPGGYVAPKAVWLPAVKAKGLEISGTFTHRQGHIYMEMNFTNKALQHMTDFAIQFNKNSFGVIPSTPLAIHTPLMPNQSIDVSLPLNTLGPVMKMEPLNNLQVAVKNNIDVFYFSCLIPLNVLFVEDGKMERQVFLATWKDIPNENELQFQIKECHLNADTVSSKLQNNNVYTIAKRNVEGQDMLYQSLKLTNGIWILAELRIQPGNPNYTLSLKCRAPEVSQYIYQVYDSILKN

Row | SMILES | inhibition
25 | Cc1ccc2[nH]c3c(c2c1)CN(C)CC3 | 15.9%
26 | COc1ccc2[nH]c3c(c2c1)CCn1c-3nc2ccccc2c1=O | 10.7%
27 | CC(=O)O[C@H]1CSC[C@H]1NC(=O)c1ccccc1 | -16.1%
28 | CC(=O)Oc1ccc2occ(/C=N/c3cc(=O)[nH]c(=S)[nH]3)c(=O)c2c1 | 25.5%
29 | O=C(O)CCSc1nc2ccccc2s1 | -3.62%
30 | CCOc1ccc(C(=O)/C=C/c2cc(OC)c(OC)c(OC)c2)cc1 | 4.7%
31 | COC(=O)c1cc(OC)c(OC)c(OC)c1[N+](=O)[O-] | -11.6%
32 | COC(=O)c1[nH]c2ccccc2c1NC(=O)CN1CCN(C/C=C/c2ccccc2)CC1 | 3.15%
33 | Cc1ncc([N+](=O)[O-])n1CC(C)O (stereo not drawn) | -6.78%
34 | Clc1ccccc1CN1CCc2sccc2C1 | 59.3% (active)
35 | CC[C@]1(O)C[C@@H]2CN(CCc3c([nH]c4ccccc34)[C@@](C(=O)OC)(c3cc4c(cc3OC)N(C)[C@H]3[C@@](O)(C(=O)OC)[C@H](OC(C)=O)[C@]5(CC)C=CCN6CC[C@]43[C@@H]65)C2)C1 | -7.9%
36 | O=C(CCCN1CC=C(n2c(=O)[nH]c3ccccc32)CC1)c1ccc(F)cc1 | -14.3%
37 | CCOc1cccc(N2C(=O)CC(N(CCc3ccc(OC)c(OC)c3)C(=O)CC)C2=O)c1 (stereo not drawn) | 27.3%
38 | COC(=O)C1=C(C)NC(C)=C(C(=O)OC)C1c1ccccc1[N+](=O)[O-] | 34.7%
39 | CC(COc1ccccc1)NC(C)C(O)c1ccc(O)cc1 (stereo not drawn) | 37.9%
40 | COc1ccc2oc(=O)c(-c3nc(C)cs3)cc2c1 | -7.03%
41 | CC(=O)Oc1cc(C(C)C)c(OCCN(C)C)cc1C | -9.83%
42 | O=C(NNC(=O)c1cccs1)c1ccco1 | -10.8%
43 | CC(C)Oc1ccc(C(CC(=O)O)c2ccc(F)cc2)cc1 (stereo not drawn) | -6.35%
44 | Cc1ccccc1-c1coc2cc(O)ccc2c1=O | 30.2%

Row | SMILES | inhibition
45 | CCN(CC)CCOC(=O)C1(C2CCCCC2)CCCCC1 | -6.04%
46 | NC(=O)OCC(COC(N)=O)c1ccccc1 | -15.7%
47 | CC(C)[N+]1(C)[C@@H]2CC[C@H]1CC(OC(=O)C(CO)c1ccccc1)C2 (stereo partly drawn) | 7.81%
48 | Cc1ccccc1OCCSc1nc2ncnc(N)c2[nH]1 | -6.91%
49 | CC(=O)NCCCCCCNC(C)=O | -11.9%
50 | CCN(Cc1ccncc1)Cc1nc(Cc2ccccc2Cl)no1 | 8.49%
51 | CCOC(=O)NN1C(=O)c2ccccc2NC1c1ccc(OC)c(OC)c1 (stereo not drawn) | -4.55%
52 | COc1ccc2c(c1)c(CC(=O)O)c(C)n2C(=O)c1ccc(Cl)cc1 | -6.1%
53 | CC1=CC2(O)OCCN(CCO)C2=CC1=O (stereo not drawn) | -3.8%
54 | Cc1ccccc1C(OCCN(C)C)c1ccccc1 (stereo not drawn) | -8.71%
55 | COC1(C)CC2C(CC1OC(=O)c1cc([N+](=O)[O-])cc([N+](=O)[O-])c1)C2(C)C (stereo not drawn) | -6.29%
56 | O=C1OC(c2ccc(O)cc2)(c2ccc(O)cc2)c2ccccc21 | 28%
57 | Cn1c(=O)c2c(ncn2CC(O)CO)n(C)c1=O (stereo not drawn) | -7.53%
58 | Cc1cnc(C(=O)N2CCCC(C(=O)c3ccc(Cl)cc3C)C2)cn1 (stereo not drawn) | 21.9%
59 | CN(C)C(=O)C12CCC(C)(c3nc4ccccc4nc31)C2(C)C (stereo not drawn) | 9.98%
60 | CCOC(=O)c1ccc(N2C(=O)C(CC(N)=O)N(CCc3ccc(OC)c(OC)c3)C2=S)cc1 (stereo not drawn) | 18.9%
61 | Cc1cnc(C(=O)NCCc2ccc(S(=O)(=O)NC(=O)NC3CCCCC3)cc2)cn1 | -11.4%
62 | COc1cccc2c1C(=O)O/C2=C/c1ccc2c(c1)OCO2 | -5.67%
63 | COc1ccc(C2N3CC4(C)CN2CC(C)(C3)C4)cc1OC (stereo not drawn) | 9.79%
